PubChem BioAssay AID1903 (Southern Research Specialized Biocontainment Screening …, 2009)
The whole screen tested about 310,000 compounds, of which about 1,200 (0.39%) were called active. How the calls were made is not given here. The list is a sample of the results. Potency and affinity values are given separately.

The compounds below were run against Large T antigen (Simian virus 40) (UniProt P03070) (assay: TAg ATPase/helicase activity blockers – biochemical (AID 1903)). Settings: SV40 large T antigen ATPase/helicase inhibition assay; at 20 µM; active compounds read high.
Chain of Large T antigen (Simian virus 40) (P03070 whole entry, looked up): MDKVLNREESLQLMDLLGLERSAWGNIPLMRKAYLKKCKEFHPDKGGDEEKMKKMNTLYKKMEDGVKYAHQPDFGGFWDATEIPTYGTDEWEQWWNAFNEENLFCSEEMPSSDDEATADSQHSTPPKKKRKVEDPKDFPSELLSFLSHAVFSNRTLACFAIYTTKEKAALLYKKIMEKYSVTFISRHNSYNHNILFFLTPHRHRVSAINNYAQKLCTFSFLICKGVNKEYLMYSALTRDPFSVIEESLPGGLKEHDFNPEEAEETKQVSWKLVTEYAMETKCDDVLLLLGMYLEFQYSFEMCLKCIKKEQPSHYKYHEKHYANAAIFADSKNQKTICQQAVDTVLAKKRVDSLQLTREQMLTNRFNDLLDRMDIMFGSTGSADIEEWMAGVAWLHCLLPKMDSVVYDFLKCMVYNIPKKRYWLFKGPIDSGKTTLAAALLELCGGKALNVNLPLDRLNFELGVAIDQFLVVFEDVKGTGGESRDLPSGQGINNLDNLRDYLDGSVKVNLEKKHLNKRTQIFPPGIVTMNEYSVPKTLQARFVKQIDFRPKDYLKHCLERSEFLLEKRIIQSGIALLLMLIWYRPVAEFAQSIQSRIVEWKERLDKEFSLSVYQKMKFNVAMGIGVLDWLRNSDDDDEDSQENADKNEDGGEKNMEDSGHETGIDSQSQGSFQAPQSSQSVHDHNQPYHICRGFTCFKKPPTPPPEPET

SMILES | inhibition
COc1ccc(NC(=O)CC2SC(=NCc3ccccc3OC)NC2=O)cc1 (centres undefined) | 0.11% (inactive)
COc1ccc(NC(=O)CSc2nnc(CC(=O)Nc3ccc(F)cc3)n2C)cc1 | 6.25% (inactive)
O=C(COC(=O)C1CCCN1C(=O)C12CC3CC(CC(C3)C1)C2)c1ccc(Br)cc1 (centres undefined) | 3.8% (inactive)
Cc1occc1C(=O)N1CCCC(N2CCN(c3ccccc3F)CC2)C1 (centres undefined) | 7.6% (inactive)
O=C(NCC1CC1)[C@]1(C(F)(F)F)C[C@H](CCC2CCCCC2)CCCO1 | 2.31% (inactive)
Fc1ccc(-c2nnc(CSc3nnc4ccccn34)o2)cc1 | 14.8% (inactive)
O=C(O)C1OC(Oc2cc3oc(-c4ccccc4)cc(=O)c3c(O)c2O)C(O)C(O)C1O (centres undefined) | 17.2% (inactive)
O=c1cc(-c2ccc(O)cc2)oc2c(C3O[C@H](CO)[C@@H](O)[C@H](O)[C@H]3O)c(O)cc(O)c12 (some centres undefined) | 26% (inactive)
O=c1cc(-c2ccc(O)cc2)oc2cc(O[C@@H]3O[C@H](CO)[C@@H](O)[C@H](O)[C@H]3O[C@@H]3OC[C@](O)(CO)[C@H]3O)cc(O)c12 | 8.96% (inactive)
O=c1c(-c2ccc(O)cc2)coc2c(C3O[C@H](CO)[C@@H](O)[C@H](O)[C@H]3O)c(O)ccc12 (some centres undefined) | 24.2% (inactive)
O=c1cc(-c2ccc(O)cc2)oc2c(C3OCC(O)C(O)C3O)c(O)c(C3OC(CO)C(O)C(O)C3O)c(O)c12 (centres undefined) | 45.1% (inactive)
CC(=O)Cc1cc(=O)c2c(C)cc(O)c(C3OC(CO)C(O)C(O)C3O)c2o1 (centres undefined) | 5.68% (inactive)
O=c1cc(-c2ccc(O)cc2)oc2c([C@@H]3O[C@H](CO)[C@@H](O)[C@H](O)[C@H]3O)c(O)c([C@@H]3O[C@H](CO)[C@@H](O)[C@H](O)[C@H]3O)c(O)c12 | 7.48% (inactive)
COc1c(O)cc2c(c1O)C1OC(CO)C(O)C(O)C1OC2=O (centres undefined) | 2.96% (inactive)
CC(O)CNCCOc1ccccc1-c1ccccc1 (centres undefined) | 8.76% (inactive)
CCOC(=O)CN1C(=O)NC(C)(c2ccc(OC(F)F)cc2)C1=O (centres undefined) | 11.6% (inactive)
CCC1(C)N=c2c(c(=O)n(C)c(=O)n2C)=NO1 (centres undefined) | 2.8% (inactive)
CC(C)CN1C(=O)NC2(CCCc3ccccc32)C1=O (centres undefined) | 25% (inactive)
COc1ccc(/C=C(/NC(=O)c2ccc(C)cc2)C(=O)NCC2CCCO2)cc1 (centres undefined) | 9.41% (inactive)
CCOC(=O)Nc1nc(-c2ccccc2)c(C(=O)c2ccccc2)s1 | 10% (inactive)
c1ccc(C2[C@H]3CN(Cc4cccnc4)[C@H](c4ccccc4)C34CC2(c2cccnc2)C4)cc1 (some centres undefined) | 5.83% (inactive)
CCOC(=O)CSc1ncnc2c1cnn2-c1ccc(Cl)cc1 | 2.59% (inactive)
COC(=O)c1nn(-c2ccccc2)c(Cl)c1/C=N/OCc1c(Cl)cccc1Cl | 6.28% (inactive)
COc1cc2c(cc1OC)CN(Cc1ccccc1)CC2 | 4.34% (inactive)

SMILES | inhibition
COc1cc2c(cc1OC)CC(=O)N(C)CC2 | -0.375% (inactive)
COc1cc(NC(=O)CN2CCCCC2C)c(C)cc1[N+](=O)[O-] (centres undefined) | -0.94% (inactive)
Nn1c(SCC(=O)NC(=O)NCc2ccco2)nnc1-c1ccc(OC(F)F)cc1 | 19.9% (inactive)
Cc1ccc(Nc2n[nH]c(C)c2[N+](=O)[O-])cc1C | 4.58% (inactive)
Cc1ccc(Nc2n[nH]c(C)c2[N+](=O)[O-])cc1 | -4.15% (inactive)
O=C(NC1CCN(C(=O)Nc2ccc(F)cc2)CC1)c1ccc(F)cc1 | -6.41% (inactive)
CC1=C/C(=C(\c2ccc(O)c(C)c2)c2ccccc2S(=O)(=O)O)C=CC1=O | 1.87% (inactive)
O=C(O)c1cc(S(=O)(=O)O)ccc1O | -2.3% (inactive)
O=C(NCC(c1cccs1)N1CCOCC1)c1ccc(Cl)cc1 (centres undefined) | 20.7% (inactive)
S=C(Nc1ccc(Nc2ccccc2)cc1)N1CCN(c2ncccn2)CC1 | 26.2% (inactive)
COc1cc2c(cc1O)C(Cc1ccc(O)cc1)NCC2 (centres undefined) | 14.4% (inactive)
COc1cc2c(cc1OC)C(Cc1ccc(O)cc1)NCC2 (centres undefined) | 70.4% (inactive)
c1ccc(CCc2nn3c(Cn4nnc5ccccc54)nnc3s2)cc1 | -1.97% (inactive)
O=C1c2ccccc2CCCC12N=NCC2c1cccc2ccccc12 (centres undefined) | -6.72% (inactive)
Cc1ncc(CO)c(/C=N/NC(=O)c2ccc(Br)cc2)c1O | 3.1% (inactive)
Cc1ncc(CO)c(/C=N/NC(=O)c2ccc(O)cc2)c1O | 4.85% (inactive)
O=C1C(Cc2ccccc2)Nc2ncnc(N3CCCCC3)c2N1Cc1ccc(Cl)cc1 (centres undefined) | 23.8% (inactive)
Oc1ccc(-c2cccc(-c3ccc(O)cc3)n2)cc1 | 24.3% (inactive)
Oc1ccc(C2=NNC(c3ccc(O)cc3)=NN2)cc1 | 6.31% (inactive)
C=CS(=O)(=O)c1sc(Cl)c(N2CCOCC2)c1[N+](=O)[O-] | 28.6% (inactive)
C=CSc1sc(Cl)c(N2CCOCC2)c1[N+](=O)[O-] | 15.5% (inactive)
Cc1nc(-c2ccc(C(=O)Nc3cccc(Br)c3)cc2)cs1 | 5.4% (inactive)
O=C(O)c1cn(CCOc2ccccc2Cl)c2ccccc12 | -2.87% (inactive)
CCNC(=O)NC(=O)CN(C)c1ccccc1 | 1.38% (inactive)

SMILES | inhibition
COc1ccc(N(CC(=O)Nc2cc(C)on2)S(=O)(=O)c2cc(C)ccc2C)cc1 | -9.08% (inactive)
COc1cc(C(=O)O)ccc1Cl | 8.61% (inactive)
Cc1cccc(N=Nc2cnc(N)s2)c1 | 14.7% (inactive)
COc1ccc(/C=C/C(=O)N(Cc2ccccc2)c2ccccn2)cc1OC | -1.52% (inactive)
O=C(/C=C/c1c(F)cccc1Cl)Nc1nc2ccccc2[nH]1 | 9% (inactive)
COc1ccc2cc(C(=O)CS(=O)(=O)c3ccccc3)c(=O)oc2c1 | 3.93% (inactive)
O=C(CS(=O)(=O)c1ccccc1)c1cc2ccccc2oc1=O | 32.7% (inactive)
Cc1cc(NC(=O)c2nn3cccnc3c2Cl)no1 | 4.99% (inactive)
Clc1ccc(-c2cnc3ccccc3n2)cc1 | 5.89% (inactive)
CN1C(=O)[C@@H]2C[C@@]3([C@@]45C[C@H]6C(=O)N(C)[C@@H](Cc7ccccc7)C(=O)N6[C@@H]4Nc4ccccc45)c4ccccc4N[C@H]3N2C(=O)[C@@H]1Cc1ccccc1 | 4.57% (inactive)
O=C(O)CCn1cc(/C=C2\SC(=S)NC2=O)c(-c2ccccc2)n1 | 1.75% (inactive)
O=Cc1cn(CCC(=O)O)nc1-c1cccc(Cl)c1 | 7.59% (inactive)
COc1ccc(C2(C(=O)Nc3cc(C)on3)CCOCC2)cc1 | 0.88% (inactive)
O=C(O)c1cccc(Cn2c(Cl)c(/C=N/Nc3ccccc3)sc2=O)c1 | 29.6% (inactive)
O=C(O)c1cccc(Cn2c(Cl)c(/C=N/NC(=O)c3ccccc3)sc2=O)c1 | 7.08% (inactive)
CCC(C(=O)NC1CCCCCC1)n1nc(C)c2c(C)n(-c3ccccc3)nc2c1=O (centres undefined) | 8.34% (inactive)
COC(=O)c1ccc(NC(=O)CN(C2CCCCC2)S(C)(=O)=O)cc1 | -3.48% (inactive)
Cc1ccc([N+](=O)[O-])cc1N | -1.11% (inactive)
Cc1cc([N+](=O)[O-])ccc1N | 6.27% (inactive)
Cc1ccc(CN2CCN(C/C=C/c3ccc(F)cc3)CC2CCO)o1 (centres undefined) | 19.4% (inactive)
Cc1sc2ncn(CC(=O)NCc3ccco3)c(=O)c2c1-c1ccc(F)cc1 | 14.3% (inactive)
Cc1ccc(C(=O)N2CC(C)SC2=Nc2cccc(S(=O)(=O)N(C)C)c2)cc1 (centres undefined) | 18.9% (inactive)
COc1cc(/C=N/n2c(C3CCCCC3)n[nH]c2=S)cc(Br)c1O | 12.8% (inactive)
COc1cc(/C=N/N2CCN(Cc3ccc(Cl)cc3)CC2)cc(Br)c1O | 10.9% (inactive)

SMILES | inhibition
COc1cc(/C=N/Nc2cccc(C)c2)cc(Br)c1O | 13.3% (inactive)
CCN=c1scc(C)n1/N=C/c1ccsc1 | 12.1% (inactive)
COc1ccc(/C=N/N2C(=O)CSC2=S)cc1Br | 33.2% (inactive)
CCN=c1scc(C)n1/N=C/c1ccc(O)c(O)c1O | 9.52% (inactive)
COc1cc(/C=N/N2C(=O)CSC2=S)ccc1O | 37.9% (inactive)
CCN=C1S/C(=C\c2cc(Br)c(O)c(OC)c2)C(=O)N1CC | 25.1% (inactive)
COc1ccccc1NC(=O)c1sc2nc(N3CCOCC3)c3c(c2c1N)CCCC3 | 15.5% (inactive)
S=c1[nH]nc(-c2ccccn2)n1/N=C/c1c(Cl)cccc1Cl | 24.9% (inactive)
COc1ccccc1N1CCN(C(=O)/C=C/c2ccccc2)CC1 | 5.64% (inactive)
COc1ccc(/C=C(/C#N)C(=O)Nc2ccc(C)cc2C)cc1C(=O)O | 19.8% (inactive)
COc1cc(NC(=O)C2=C(N3CCOCC3)/C(=C\c3ccc(Br)cc3)CC2)cc(OC)c1OC | -0.46% (inactive)
O=C(Nc1ccccc1)c1cccc(S(=O)(=O)N2CCCCC2)c1 | 1.37% (inactive)
Cn1c2ccccc2c2n[nH]c(=S)nc21 | 14.8% (inactive)
CCOC(=O)c1c(S(=O)(=O)NCc2ccc(OC)cc2)c(C)n(C)c1C | 8.6% (inactive)
O=C(CSCC(=O)N1CCCCC1)OCC(=O)c1c[nH]c2ccccc12 | 7.84% (inactive)
O=C(CSC1=NS(=O)(=O)c2ccccc2N1)NCCc1ccccc1 | 10.2% (inactive)
O=C1CSC(=S)N1/N=C/c1cc(Br)ccc1O | 19.8% (inactive)
COc1cc(/C=N/NC(=O)CC2(C)OCCO2)cc(Br)c1O | 18% (inactive)
O=C1CSC(=S)N1/N=C/c1ccc(Cl)c([N+](=O)[O-])c1 | 29.2% (inactive)
COc1cc(/C=N/N=C/c2cc(OC)c(O)c(OC)c2)cc(OC)c1O | 36.7% (inactive)
COc1cc(/C=N/N2C(C)CCCC2C)cc(Br)c1O (centres undefined) | 29.5% (inactive)
CCCCCC(=O)N/N=C/c1cc(Br)c(O)c(OC)c1 | 24.7% (inactive)
